High-throughput results (PubChem)
Rac1 mut GTP = modulators of GTP binding to human Rac1 activated mutant. percent activity (GTP binding), % at 10 µM. AID 764. GST-Rac1 activated beads, fluorescent GTP binding, flow cytometry; actives lie on both sides; 100% means binding = to untreated wells. 190,000 tested, 0.11% active. P63000;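 active = GTP binding at least 20 percentage points away from the 100% baseline, in either direction, so actives lie on both sides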
Rab2 wt GTP = changes GTP binding to wildtype dog Rab2A, up or down; GST-Rab2 wt beads, Bodipy-GTP binding, flow cytometry; 190,000 tested, 0.19% active; AID 760; GTP binding activity, % at 10 µM; P61105;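 active = GTP binding activity at least 20 points away from 100%, either lowered or raised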
Cdc42 wt GTP = changes GTP binding to wildtype human Cdc42 | P60953 | GST-Cdc42 beads, Bodipy-GTP binding, flow cytometry; actives lie on both sides | AID 761 | 190,000 tested, 0.2% active | percent activity (GTP binding), % at 10 µM;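 active = percent activity GTP binding at least 20 points away from the 100% baseline, either down as inhibitor or up as activator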;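 note: median bead fluorescence of bound Bodipy-FL-GTP at 100 nM; below 100% means less GTP binding so inhibitor and above means activator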
Target sequence (P60953 whole entry, looked up): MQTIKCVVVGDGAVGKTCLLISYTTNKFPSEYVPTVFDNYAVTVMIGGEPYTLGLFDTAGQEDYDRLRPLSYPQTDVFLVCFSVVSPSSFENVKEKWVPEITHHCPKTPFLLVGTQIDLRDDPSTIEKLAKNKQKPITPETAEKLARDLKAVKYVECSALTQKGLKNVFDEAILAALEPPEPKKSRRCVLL
Rab7 wt modul = dog Rab7 wildtype GTP binding, inhibitors and activators; GST-Rab7 beads, fluorescent GTP binding, flow cytometry; actives lie on both sides; untreated = 100%, excess cold GTP = 0%; GTP binding activity (percent of control), % at 10 µM; 190,000 tested, 0.055% active; AID 758;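 active = fluorescent GTP binding to Rab7 beads changed by at least 20 points from the 100% baseline, either direction, mostly lower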;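 note: median green fluorescence of bound Bodipy-FL-GTP per Rab7 bead population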
HRas wt GTP = human HRas wildtype GTP binding, change in either direction. P01112. 190,000 tested, 0.14% active. GTP binding activity, % at 10 µM. AID 759. GST-Ras wt beads, Bodipy-FL-GTP binding, flow cytometry; actives lie on both sides;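 active = GTP binding activity at least 20% away from the 100% baseline, either lowered as inhibitor or raised as activator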
Target sequence (P01112 whole entry, looked up): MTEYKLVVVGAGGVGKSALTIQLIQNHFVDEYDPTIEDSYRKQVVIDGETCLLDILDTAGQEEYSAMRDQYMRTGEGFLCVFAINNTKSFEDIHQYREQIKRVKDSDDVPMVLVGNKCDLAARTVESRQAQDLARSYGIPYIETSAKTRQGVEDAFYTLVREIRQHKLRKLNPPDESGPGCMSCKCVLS
Rac1 wt GTP bind = human Rac1 wildtype GTP binding, inhibitors and activators | GST-Rac1 beads, fluorescent GTP binding, flow cytometry; actives lie on both sides; 0 = cold GTP competed, 100 = untreated | GTP binding activity (% of control), % at 10 µM | 190,000 tested, 0.27% active | AID 757;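 active = GTP binding activity at least 20 points away from the 100% control level, either lower or higher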
A number is an active result; 0 = inactive; [ ] = another dose, or the depositor's remark. Shown are actives, neighbours in structure and some others; about 0.4% of the full set was active somewhere.

SMILES	Rac1 mut GTP	Rab2 wt GTP	Cdc42 wt GTP	Rab7 wt modul	HRas wt GTP	Rac1 wt GTP bind
O=C(N/N=C/c1c(O)n(-c2ccccc2Cl)c(=O)c2ccccc12)c1cccnc1	0	0	0	0	0	0
COc1ccc(-c2cc(-c3ccc(O)cc3)nc(N)c2C#N)cc1OC	0	79	0	0	0	69
Nc1[nH]nc2ncc3cc4ccccc4nc3c12	0	0	0	0	0	68
OC(c1ccc(OCc2ccccc2)cc1)c1nnc(-c2ccccc2)o1 (centres undefined)	78.0	0	75.0	0	0	74.0
CCn1c(SC2CCOC2=O)nnc1-c1ccc(Cl)cc1 (centres undefined)	0	0	0	0	0	0
NS(=O)(=O)c1ccc(N2N=C(c3ccccc3)CC2c2cccc(F)c2)cc1 (centres undefined)	0	0	61	0	0	0
CCOc1ccc2nc(SCC(=O)N3c4ccccc4Sc4ccccc43)c(C#N)cc2c1	0	0	0	0	0	0
COc1ccc(-c2cc(=O)c3c(O)c(OC)c(O)cc3o2)cc1	0	0	0	0	0	0
COCCNC(=O)C1CC(=O)N(c2ccc(OC)cc2)C1c1ccc(OC)cc1 (centres undefined)	0	0	0	0	0	0
c1ccc(CN(Cc2ccccc2)c2nn[nH]n2)cc1	0	0	0	0	0	0
C=C(C)COc1ccc(-c2n[nH]c(C)c2-c2ccc(Br)cc2)c(O)c1	0	0	0	0	0	79
Cc1cc(C)n2nc(SCCOc3ccccc3F)nc2n1	0	71.0	66.0	0	71.0	74.0
COc1ccc(CCNC(=O)NC2CCCCC2)cc1OC	0	0	0	0	0	0
Cc1cc(C)n2ncc(C(=O)O)c2n1	0	0	78	0	0	0
COc1ccc(/C=C2\SC(=S)NC2=O)cc1OS(=O)(=O)c1ccc(NC(C)=O)cc1	0	0	0	0	0	135.0[activator]
N#CC(C#N)=C(Nc1ccc(F)cc1)SCc1cccc(Br)c1	0	0	127[activator]	0	0	134[activator]
CC(=O)Nc1ccc(/C=N/NC(=O)CCN2CCN(c3ccccc3)CC2)cc1	0	75	76	0	79	74
CC(C)CNS(=O)(=O)c1ccc(CCC(=O)Nc2ccc3c(c2)OCO3)cc1	0	0	0	0	0	0
COc1cc2[nH]c(=S)nc(NCC3CCCO3)c2cc1OC (centres undefined)	0	0	74	0	0	74
COCCn1c(=S)[nH]c2cc(C(=O)N3CCc4ccccc4C3)ccc2c1=O	0	0	0	0	0	124.0[activator]
CCOc1ccc2nc(NC(=O)CSc3nc(-c4ccccc4)c(C#N)c(=O)[nH]3)sc2c1	78.0	0	0	0	0	0
Cn1c(C(=O)OCC(=O)NCc2ccco2)cc2sccc21	0	0	0	0	0	0
NS(=O)(=O)c1ccc(N2N=C(c3ccccc3)CC2c2ccc(F)cc2)cc1 (centres undefined)	0	0	0	0	0	0
O=C(O)c1ccc(NC(=S)NC2CCCCC2)cc1	0	0	0	0	0	0
CC1CCN(c2ncccc2C(=O)O)CC1	129[activator]	130[activator]	141[activator]	125[activator]	128[activator]	156[activator]
SMILES	Rac1 mut GTP	Rab2 wt GTP	Cdc42 wt GTP	Rab7 wt modul	HRas wt GTP	Rac1 wt GTP bind
NC(=O)c1nn(-c2ccccc2)nc1NC(=O)Cn1nnc(-c2ccccc2)n1	0	0	0	0	0	0
CCCc1nnc2c(N(C)S(=O)(=O)c3ccc(C)cc3)nc3ccccc3n12	0	0	0	0	0	0
O=S(=O)(CC(CN1CCOCC1)N1CCOCC1)c1ccccc1 (centres undefined)	53	55	60	23	58	56
CN1CCN(c2ccc(C(=O)c3ccc(Br)cc3)cc2[N+](=O)[O-])CC1	0	0	0	0	0	0
Cc1ccc(S(=O)(=O)NCc2ccc(C(=O)NCCN(Cc3ccccc3)C(C)C)cc2)cc1	0	0	0	0	0	0
COc1cccc(-c2cc(C(F)(F)F)c(C#N)c(=O)[nH]2)c1	77.0	78.0	0	0	0	0
COc1ccc(-c2nnc(SCC(=O)c3cccs3)o2)cc1	62	60	54	59	42	58
O=C(O)CCN1C(=O)/C(=C\c2ccc(-c3nc4ccccc4s3)o2)SC1=S	71	66	69	74	74	67
Cc1ccc(NC(=O)COC(=O)/C=C/c2cccs2)c(C)c1	0	0	0	0	0	0
CC(C)(C)NC(=O)CCN(/N=C/c1ccc([N+](=O)[O-])o1)C1=NS(=O)(=O)c2ccccc21	59	45	56	72	42	50
Cc1c(Cl)cccc1NS(=O)(=O)c1ccc2c(c1)C1C=CCC1C(c1ccc(C(=O)O)cc1)N2 (centres undefined)	73.0	0	78.0	0	0	0
S=C(Nc1ccc(Oc2ccccc2)cc1)NC1CCCCC1	0	0	0	0	0	141[activator]
COc1ccc(-c2nn3c(-c4ccccn4)nnc3s2)cc1OC	0	79	0	0	0	74
COCCNC(=O)NC(=O)CN1CCCc2ccccc21	0	0	0	0	0	0
O=C(CSc1ccc2nnc(-c3ccncc3)n2n1)Nc1nccs1	0	0	79	0	0	71
NC(=O)COC(=O)c1cccc2c1-c1ccccc1C2=O	0	78.0	78.0	0	0	72.0
O=Nc1c(O)[nH]c2ccc(F)cc12	0	0	0	0	0	0
COc1ccc(C(=O)N/C(=C\c2cccc([N+](=O)[O-])c2)C(=O)Nc2cccc(C(=O)O)c2)cc1	0	60	62	0	69	64
COc1ccc(-c2c(C#N)c(N)nc3c2CCc2ccccc2-3)cc1OC	0	0	0	0	0	0
COc1ccc2o/c(=N/NC(=O)c3cccs3)c(C(N)=O)cc2c1	0	61.0	60.0	0	61.0	57.0
CCCC(=O)Nc1ccc(C(=O)n2ccc(C)n2)cc1	0	0	0	0	0	0
Cc1ccc(OCCn2cnc(Cl)c2Cl)cc1	0	0	0	0	0	0
Cc1cc(C(=O)Cn2nc(C(=O)O)c3ccccc3c2=O)c(C)n1-c1ccc(OC(F)F)cc1	0	0	79.0	0	0	0
COc1ccc(C(=O)/C=C/Nc2ccc(S(=O)(=O)Nc3nc(C)cc(C)n3)cc2)cc1OC	0	0	0	0	0	79
S=C(Nc1ccc(Oc2ccc(NC(=S)NC3CCCCC3)cc2)cc1)NC1CCCCC1	0	0	0	0	0	0
Nc1nc2c(c(=O)[nH]1)C(c1cccc3ccccc13)C1=C(N2)c2ccccc2C1=O (centres undefined)	0	79.0	79.0	0	0	74.0
CC1SC(C)C(=O)N(CC(=O)Nc2ccc([N+](=O)[O-])cc2)C1=O (centres undefined)	0	0	0	0	0	0
